Experimental data: PubChem BioAssay (NCI)
The panel holds about 79,000 compounds, 15% with a hit somewhere; the sample as a whole holds those more often. No stated cut-off is given here; in the data, active means growth inhibition above about 70%; inactive means the rest.

Experiments:
[1] = NCI Yeast Anticancer Drug Screen. Data for the rad50 strain (AID 155);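 further: 0% = growth of vehicle-only cultures of the same strain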; settings: S. cerevisiae rad50 strain growth inhibition; at 50.0 µM; hits give high values
Method in brief: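 Yeast carrying a defined DNA repair defect were exposed to test compounds, and growth was compared with vehicle-treated controls to give percent inhibition.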

[2] = NCI Yeast Anticancer Drug Screen. Data for the mec2-1 strain (AID 157); settings: S. cerevisiae mec2-1 strain, at 50.0 µM, hits give high values
Method in brief: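 Each compound was tested on mec2-1 yeast, a strain altered in DNA damage repair or cell cycle control. Growth inhibition is reported relative to vehicle.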

[3] = NCI Yeast Anticancer Drug Screen. Data for the sgs1 mgt1 strain (AID 161);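 further: 0% = growth of cultures given vehicle only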; settings: S. cerevisiae sgs1 mgt1 strain, at 50.0 µM, hits give high values
Method in brief: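 Genetically altered yeast, compound exposure, growth inhibition relative to vehicle.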

[4] = NCI Yeast Anticancer Drug Screen. Data for the cln2 rad14 strain (AID 165);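 further: 0% = growth equal to vehicle treated cultures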; settings: S. cerevisiae cln2 rad14 strain, at 50.0 µM, hits give high values
Method in brief: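 Test compounds were added to cln2 rad14 yeast cultures; inhibition of growth was then determined by comparison with vehicle treatment.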

[5] = NCI Yeast Anticancer Drug Screen. Data for the bub3 strain (AID 167); settings: S. cerevisiae bub3 mutant strain, at 50.0 µM, hits give high values
Method in brief: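 Compounds were applied to a genetically altered yeast strain carrying a cell-cycle control defect. Growth inhibition was scored against vehicle-treated controls.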

[6] = NCI Yeast Anticancer Drug Screen. Data for the mlh1 rad18 strain (AID 175); settings: S. cerevisiae mlh1 rad18 strain growth inhibition; at 50.0 µM; hits give high values
Method in brief: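 Inhibition values reflect reduced growth of mutant yeast versus vehicle-treated controls following compound exposure; the mutations affect DNA damage repair.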

Measured: growth inhibition

CC(C(=O)O)n1c(=O)ssc1=O (configuration not stated)
inactive: [1] 1.95% | [2] 3.05% | [3] 1.3% | [4] -9.25% | [5] -8.7% | [6] 0%

COC(=O)C(Cc1cn(C(C)=O)c2ccccc12)P(=O)(OC)OC (configuration not stated)
inactive: [1] -13.3% | [2] -40.1% | [3] -5.25% | [4] 13% | [5] 25.4% | [6] -11.8%

COCCOC(=O)C(O)c1ccccc1 (configuration not stated)
inactive: [1] 23.9% | [2] 13.9% | [3] 9.05% | [4] 9% | [5] 12.8% | [6] 10.4%

CC(=O)OCC(C)Cc1ccccc1 (configuration not stated)
inactive: [1] 6.35% | [2] 13.8% | [3] -0.25% | [4] 8.2% | [5] 1.9% | [6] -2.25%

CS/C(=C\c1ccc2ccccc2[n+]1C)N1CCN(CCCO)CC1
inactive: [1] 23.4% | [2] 10% | [3] 9.95% | [4] -20.6% | [5] -7.4% | [6] 38.1%

O=C1C=CC[C@H](/C=C/c2ccccc2)O1
inactive: [1] 21.6% | [2] 31.8% | [3] 28.6% | [4] 24.4% | [5] 33.5% | [6] 48.9%

CSC1(SC)CCCCCCCCCCC1
inactive: [1] -19.8% | [2] -17.2% | [3] -17.9% | [4] -15.9% | [5] -34.9% | [6] -29.4%

Cc1ccc(OCC2OC(n3cnc4c(N(C)C)nc(Br)nc43)CC2Oc2ccc(C)cc2)cc1 (configuration not stated)
inactive: [1] 17.5% | [2] -4.8% | [3] 13.1% | [4] 12.6% | [5] 2.45% | [6] -17%

CC(=O)c1cc(CC2Cc3cc4c(cc3C2=O)CCC4)cc2c1CCC2 (configuration not stated)
inactive: [1] -37.5% | [2] -36.1% | [3] -14.2% | [4] 9% | [5] -6.45% | [6] -4.85%

CC1C(=O)N(c2ccccc2)C1c1ccccc1 (configuration not stated)
inactive: [1] -18.6% | [2] -31.3% | [3] -11.9% | [4] -24.6% | [5] 2.95% | [6] -19.6%

CCOC(=O)C(N)Cc1cc(I)c(O)c(I)c1 (configuration not stated)
inactive: [1] -20.1% | [2] -31.1% | [3] -14.4% | [4] 7.8% | [5] -23.2% | [6] -25.1%

COc1ccc(C2c3cc4c(cc3OC(C)(OC)C2C)OCO4)cc1 (configuration not stated)
inactive: [1] -33.5% | [2] -6.8% | [3] -3.25% | [4] -14.8% | [5] 19.8% | [6] 14.7%

O=C1CCC2CN(C(=O)c3ccccc3)CCC2C1 (configuration not stated)
inactive: [1] 8.75% | [2] 7.7% | [3] 21.1% | [4] 3.1% | [5] 16.6% | [6] 22.2%

CCOc1ccc(Cc2ccc3c(c2)OCO3)cc1C
inactive: [1] -17.2% | [2] -13.3% | [3] -7.55% | [4] -13.2% | [5] -2.1% | [6] 2.2%

COc1ccc(N(N=Nc2ccccc2)C(C)=O)cc1
inactive: [1] -2.05% | [2] 2% | [3] 30.9% | [4] -4.75% | [5] -16.7% | [6] 11.9%

O=[S@@]1Nc2cc(Cl)c(Cl)cc2S1
inactive: [1] 9.6% | [2] -2% | [3] -6.6% | [4] 3.45% | [5] -0.05% | [6] 14.1%

O=[N+]([O-])c1ccc(CSc2ncnc3c2ncn3C2OC(CO)C(O)C2O)cc1 (configuration not stated)
inactive: [1] 10.7% | [2] 22.6% | [3] 9.5% | [4] -7.35% | [5] -4.05% | [6] -17.4%

COC(=O)C(c1ccccc1)C(CBr)(OC)c1ccccc1 (configuration not stated)
inactive: [1] 18.8% | [2] 8.85% | [3] 12.5% | [4] 15.8% | [5] 13.6% | [6] 27.1%

CC(=O)OC1CCC2(C)C(CCC3C2CCC2(C)C(C(C)C(=O)O)CCC32)C1 (configuration not stated)
inactive: [1] -10.7% | [2] 1.85% | [3] 1.45% | [4] 10.8% | [5] -3.6% | [6] 3.9%

COc1ccc(CCN/C=C(\C)C(=O)c2ccc(F)cc2)cc1OC
inactive: [1] 11.2% | [2] -4.6% | [3] -13.6% | [4] -29.2% | [5] -13.9% | [6] -4.5%

O=C(Nc1ccccc1)OCC(CN1CCCCC1)OC(=O)Nc1ccccc1 (configuration not stated)
inactive: [1] -35.7% | [2] -38% | [3] -13.8% | [4] 5.55% | [5] -23.8% | [6] -37.1%

Cc1cc2ncn(C3OC(CO)C(O)C3O)c2cc1C (configuration not stated)
inactive: [1] -2.7% | [2] 8.35% | [3] -8.25% | [4] 21.5% | [5] -8.2% | [6] 2.65%

CC(C)OC(=O)c1cc(N)ccc1Cl
inactive: [1] 29.1% | [2] 23.4% | [3] 17.4% | [4] 2.45% | [5] 38.4% | [6] 34%

CN(C)/C=N/c1nc2ncn(CCOC(=O)c3ccccc3)c2c(=O)[nH]1
inactive: [1] -20.6% | [2] -24.6% | [3] 11.3% | [4] 10.6% | [5] -11.4% | [6] -20.9%

CCCCOCCOCC(C)O (configuration not stated)
inactive: [1] 14.9% | [2] 10.2% | [3] 37.2% | [4] -24.4% | [5] -8.4% | [6] 2.05%

CCOC(=O)C1CN(CCCN2CC(C(=O)OCC)C(=O)C2=O)C(=O)C1=O (configuration not stated)
inactive: [1] 9.9% | [2] 7.25% | [3] 3.5% | [4] 24.1% | [5] 9.95% | [6] -3.95%

CCCCNC(=O)OCCN=c1c2ccccc2ccc2ccccc12
inactive: [1] -25.6% | [2] -31.4% | [3] -9.95% | [4] 2.8% | [5] -1.3% | [6] -15.4%

Cc1ccnc(-n2c(N)cc(=O)[nH]c2=S)c1
inactive: [1] -7.15% | [2] 1.3% | [3] 10.6% | [4] -17.4% | [5] 27.6% | [6] 5.55%

CC1=Nc2nc(=NCCCN(C)C)nc3cccc(n23)N1
inactive: [1] 7.6% | [2] -1.35% | [3] 7.65% | [4] 11.2% | [5] 6.4% | [6] 4%

COc1ccc2oc3c(ccc[n+]3C)c(=O)c2c1
inactive: [1] -22.9% | [2] -14.7% | [3] -12.1% | [4] 10.9% | [5] -2.9% | [6] -16.9%

CCOC(=O)C(NC(C)=O)C(=O)OCC
inactive: [1] -3.4% | [2] 10.2% | [3] 3.5% | [4] -12.6% | [5] -7.15% | [6] -16.4%

O=C1c2cccc3cccc(c23)C(=O)N1Cc1ccco1
inactive: [1] 41.4% | [2] 36.2% | [3] 45% | [4] 44.5% | [5] 40.2% | [6] 24.7%

CCOC(=O)c1c(C(=O)Nc2ccccc2)c(-c2ccccc2)n(NC(=O)c2cccc(Cl)c2)c1C
inactive: [1] 18.1% | [2] 10.3% | [3] 3.9% | [4] 7.2% | [5] -4.85% | [6] 21.5%

Nc1ccccc1N/N=C/c1ccccc1
inactive: [1] -4.3% | [2] 15.3% | [3] -15.4% | [4] -37.5% | [5] -15.3% | [6] 5.25%

N#Cc1ccc(/C=C/C(=O)c2ccccc2)cc1
inactive: [1] 13.4% | [2] -20.1% | [3] 5.8% | [4] 6.8% | [5] 13.9% | [6] 9.05%

Cc1cc(=NO)cc(C)n1O
inactive: [1] 43.5% | [2] 21% | [3] 54.9% | [4] -3.3% | [5] 3.55% | [6] 7.85%

O=c1[nH]c(-c2ccccc2)nc(-c2ccccc2)c1Cc1cc2c(cc1O)OCC2
inactive: [1] -0.1% | [2] -4.05% | [3] 20.7% | [4] 2.8% | [5] 0.7% | [6] -10.6%

COC(=O)c1c2c(cc3c1CC1(Cc4cc5c(cc4C1=O)CCC5)C3)CCC2 (configuration not stated)
inactive: [1] -23.4% | [2] -37% | [3] -2.4% | [4] 0.45% | [5] 10.8% | [6] 3.3%

C[N+](C)(CCNCC(N)=O)CC(N)=O
inactive: [1] -17.6% | [2] -4.2% | [3] -19.1% | [4] -9.95% | [5] 5.15% | [6] -1.5%

COC(SC)(C(=O)O)c1cc(-c2c(Cl)cccc2Cl)no1 (configuration not stated)
inactive: [1] -5.4% | [2] -6.8% | [3] -9.35% | [4] -11.4% | [5] 12.2% | [6] -1%

OC1c2ccccc2-c2ccc(Cl)cc21 (configuration not stated)
inactive: [1] 23.8% | [2] 14.2% | [3] -7.15% | [4] -32.2% | [5] 4.15% | [6] 14.9%

FC(F)(F)c1ccccc1N=Cc1cccs1
inactive: [1] -12.1% | [2] -9.55% | [3] 23.1% | [4] 3.05% | [5] 13.4% | [6] 20.3%
